Measurements as given in PubChem BioAssay AID1159580 (chemical genetic matrix, 2015).
Out of some 5,500 compounds screened, about 2,000 (36%) were called active. Another 18% or so got no clear call; they are omitted. Cut-off read from the data, not from the text of the source: active = normalized growth mostly below about 0.91 (no sharp cut-off); inconclusive = no clear call, values can overlap the other calls; inactive = mostly above about 0.92. Some of the results follow.

Experiment: chemical genetic growth profiling, strain panel (AID 1159580);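 note: tested at 20 µM; growth read once vehicle control cultures reached saturation at 30 °C; 1 = growth at the plate median or of vehicle wells; lower values mean less growth of the strain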
Conditions: growth OD

Measured: normalized growth

CN(C)C1C(=O)C(C(N)=O)=C(O)C2(O)C(=O)C3=C(O)c4c(O)ccc(Cl)c4C(C)(O)C3CC12 (stereo unspecified)
inactive: S. cerevisiae deletion strains, locus YAL013W, strain DEP1, active compounds read low 1 | S. cerevisiae deletion strains, locus YBR021W, strain FUR4, active compounds read low 0.979 | S. cerevisiae deletion strains, locus YBR229C, strain ROT2, active compounds read low 0.991 | S. cerevisiae deletion strains, locus YCL029C, strain bik1, active compounds read low 0.975 | S. cerevisiae deletion strains, locus YDL035C, strain GPR1, active compounds read low 1.01 | S. cerevisiae deletion strains, locus YDL074C, strain BRE1, active compounds read low 1.06 | S. cerevisiae deletion strains, locus YDL101C, strain DUN1, active compounds read low 0.995 | S. cerevisiae deletion strains, locus YDL134C, strain PPH21, active compounds read low 0.992 | S. cerevisiae deletion strains, locus YDL185W, strain tfp1, active compounds read low 0.993 | S. cerevisiae deletion strains, locus YDL192W, strain arf1, active compounds read low 0.99 | S. cerevisiae deletion strains, locus YDR101C, strain arx1, active compounds read low 0.997 | S. cerevisiae deletion strains, locus YDR150W, strain NUM1, active compounds read low 0.992 | S. cerevisiae deletion strains, locus YDR162C, strain NBP2, active compounds read low 1.01 | S. cerevisiae deletion strains, locus YDR318W, strain mcm21, active compounds read low 0.99 | S. cerevisiae deletion strains, locus YDR388W, active compounds read low 0.991 | S. cerevisiae deletion strains, locus YDR502C, strain sam2, active compounds read low 0.993 | S. cerevisiae deletion strains, locus YEL061C, strain CIN8, active compounds read low 0.999 | S. cerevisiae deletion strains, locus YER110C, active compounds read low 0.984 | S. cerevisiae deletion strains, locus YER155C, strain BEM2, active compounds read low 0.997 | S. cerevisiae deletion strains, locus YER167W, strain BCK2, active compounds read low 0.988 | S. cerevisiae deletion strains, locus YGL078C, strain dbp3, active compounds read low 0.99 | S. cerevisiae deletion strains, locus YGL086W, strain mad1, active compounds read low 0.982 | S. cerevisiae deletion strains, locus YGL248W, strain PDE1, active compounds read low 0.985 | S. cerevisiae deletion strains, locus YGR078C, strain PAC10, active compounds read low 1.02 | S. cerevisiae deletion strains, locus YGR135W, strain pre9, active compounds read low 1.01 | S. cerevisiae deletion strains, locus YGR229C, strain SMI1, active compounds read low 1.04 | S. cerevisiae deletion strains, locus YGR252W, strain gcn5, active compounds read low 0.948 | S. cerevisiae deletion strains, locus YHR030C, strain SLT2, active compounds read low 0.99 | S. cerevisiae deletion strains, locus YHR079C, strain IRE1 (second series), active compounds read low 0.979 | S. cerevisiae deletion strains, locus YHR094C, strain hxt1, active compounds read low 0.991 | S. cerevisiae deletion strains, locus YHR129C, strain ARP1, active compounds read low 0.994 | S. cerevisiae deletion strains, locus YHR200W, strain rpn10, active compounds read low 0.98 | S. cerevisiae deletion strains, locus YIL066C, strain RNR3, active compounds read low 0.993 | S. cerevisiae deletion strains, locus YIL073C, strain SPO22, active compounds read low 0.96 | S. cerevisiae deletion strains, locus YIL125W, strain kgd1, active compounds read low 1 | S. cerevisiae deletion strains, locus YIR030C, strain dcg1, active compounds read low 0.986 | S. cerevisiae deletion strains, locus YJL095W, strain BCK1, active compounds read low 1.03 | S. cerevisiae deletion strains, locus YJL134W, strain LCB3, active compounds read low 0.991 | S. cerevisiae deletion strains, locus YJL168C, strain set2, active compounds read low 0.991 | S. cerevisiae deletion strains, locus YJL187C, strain SWE1 (second series), active compounds read low 0.996 | S. cerevisiae deletion strains, locus YJR043C, strain POL32, active compounds read low 0.984 | S. cerevisiae deletion strains, locus YJR075W, strain HOC1, active compounds read low 1.01 | S. cerevisiae deletion strains, locus YKL009W, strain mrt4, active compounds read low 0.964 | S. cerevisiae deletion strains, locus YKL068W, active compounds read low 0.996 | S. cerevisiae deletion strains, locus YKL085W, strain MDH1 (second series), active compounds read low 0.984 | S. cerevisiae deletion strains, locus YKL085W, strain MDH1, active compounds read low 0.984 | S. cerevisiae deletion strains, locus YKL190W, strain CNB1, active compounds read low 1 | S. cerevisiae deletion strains, locus YKR001C, strain vps1, active compounds read low 0.985 | S. cerevisiae deletion strains, locus YLR039C, strain RIC1, active compounds read low 0.964 | S. cerevisiae deletion strains, locus YLR058C, strain SHM2, active compounds read low 0.991 | S. cerevisiae deletion strains, locus YLR102C, strain apc9, active compounds read low 0.985 | S. cerevisiae deletion strains, locus YLR262C, strain YPT6, active compounds read low 0.985 | S. cerevisiae deletion strains, locus YLR268W, strain sec22, active compounds read low 0.999 | S. cerevisiae deletion strains, locus YLR330W, strain CHS5, active compounds read low 0.991 | S. cerevisiae deletion strains, locus YLR342W, strain FKS1 (second series), active compounds read low 0.932 | S. cerevisiae deletion strains, locus YLR371W, strain rom2, active compounds read low 0.979 | S. cerevisiae deletion strains, locus YLR418C, strain cdc73, active compounds read low 1.02 | S. cerevisiae deletion strains, locus YML016C, strain PPZ1, active compounds read low 0.986 | S. cerevisiae deletion strains, locus YML032C, strain rad52, active compounds read low 0.98 | S. cerevisiae deletion strains, locus YML124C, strain tub3, active compounds read low 0.989 | S. cerevisiae deletion strains, locus YMR078C, strain ctf18, active compounds read low 0.983 | S. cerevisiae deletion strains, locus YMR223W, strain ubp8, active compounds read low 0.97 | S. cerevisiae deletion strains, locus YMR263W, strain SAP30, active compounds read low 1.02 | S. cerevisiae deletion strains, locus YMR307W, strain GAS1, active compounds read low 0.937 | S. cerevisiae deletion strains, locus YNL067W, strain RPL9B, active compounds read low 1.03 | S. cerevisiae deletion strains, locus YNL128W, strain TEP1, active compounds read low 1.02 | S. cerevisiae deletion strains, locus YNL153C, strain GIM3, active compounds read low 1.01 | S. cerevisiae deletion strains, locus YNL233W, strain BNI4, active compounds read low 0.999 | S. cerevisiae deletion strains, locus YNL250W, strain rad50, active compounds read low 1 | S. cerevisiae deletion strains, locus YNL271C, strain bni1, active compounds read low 0.998 | S. cerevisiae deletion strains, locus YNL298W, strain CLA4, active compounds read low 0.994 | S. cerevisiae deletion strains, locus YNL307C, strain MCK1, active compounds read low 0.976 | S. cerevisiae deletion strains, locus YNL322C, strain KRE1, active compounds read low 1 | S. cerevisiae deletion strains, locus YNR052C, strain pop2, active compounds read low 0.974 | S. cerevisiae deletion strains, locus YOL006C, strain TOP1, active compounds read low 1.09 | S. cerevisiae deletion strains, locus YOL012C, strain htz1 0.811 | S. cerevisiae deletion strains, locus YOL147C, strain pex11, active compounds read low 0.992 | S. cerevisiae deletion strains, locus YOR061W, strain CKA2, active compounds read low 0.997 | S. cerevisiae deletion strains, locus YOR069W, strain VPS5, active compounds read low 0.993 | S. cerevisiae deletion strains, locus YOR136W, strain idh2, active compounds read low 0.992 | S. cerevisiae deletion strains, locus YOR144C, strain elg1, active compounds read low 0.985 | S. cerevisiae deletion strains, locus YOR184W, strain ser1, active compounds read low 0.973 | S. cerevisiae deletion strains, locus YOR316C, strain cot1, active compounds read low 0.971 | S. cerevisiae deletion strains, locus YPL055C, strain LGE1, active compounds read low 1.04 | S. cerevisiae deletion strains, locus YPL241C, strain CIN2, active compounds read low 0.997 | S. cerevisiae deletion strains, locus YPR119W, strain clb2, active compounds read low 0.998 | S. cerevisiae deletion strains, locus YPR141C, strain kar3, active compounds read low 1 | S. cerevisiae deletion strains, locus YPR163C, strain tif3, active compounds read low 0.991 | S. cerevisiae deletion strains, locus YPR167C, strain met16, active compounds read low 0.992 | S. cerevisiae deletion strains, strain wtn01, active compounds read low 0.988 | S. cerevisiae strains, strain wild type, active compounds read low 1
